We go through 27 compounds from PubChem BioAssay (NCATS).

The target in assay [1] is Thyrotropin receptor (Homo sapiens) (UniProt P16473). As to the kind of experiment: qHTS Assay for Antagonists of the Thyroid Stimulating Hormone Receptor (AID 488980). Further: series mostly up to about 58 µM. Put shortly:
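Inhibition of TSH-stimulated cAMP accumulation was quantified by homogeneous time-resolved FRET in TSHR-transfected HEK293 cells. Agonist: TSH, 4 nM final (EC80).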
For orientation: qHTS replaces the single test concentration by a dilution series.

Assay [2] deals with Galactokinase (Homo sapiens) (UniProt P51570). As to the kind of experiment: qHTS Validation Assay for Inhibitors of Human Galactokinase (GALK) (AID 493189). The method in brief:
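Enzyme activity is inferred from ATP consumption: human GALK phosphorylates galactose (100 uM) using 35 uM ATP for 1 h at room temperature, and luciferase-based Kinase-Glo Plus reports unconsumed ATP.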

In assay [3] the target is ATP-dependent 6-phosphofructokinase (Trypanosoma brucei brucei) (UniProt O15648). As to the kind of experiment: qHTS Assay to Find Inhibitors of T. brucei phosphofructokinase: hit validation (AID 492961).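 Further: luminescence reports ADP formed as PFK phosphorylates fructose-6-phosphate with ATP; series mostly up to about 51 µM.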 Put shortly:
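ADP-Glo luminescence read-out of ADP formed by 1.25 nM PFK from 0.1 mM ATP and 0.5 mM F6P (TEA pH 8.0, 45 min, RT). Compounds titrated; activity normalized to no-enzyme and full-enzyme controls.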

For assay [4], the target named is Ubiquitin carboxyl-terminal hydrolase 1 (Homo sapiens) (UniProt O94782). Put plainly: Inhibitors of USP1/UAF1: Pilot qHTS (AID 504865). Further: nearly all actives have a fitted effect of over 35% in size. Further: potency means the concentration at half of the fitted maximal effect. The method in brief:
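Enzyme-free wells gave the negative control, while test wells held 1nM USP1/UAF1 preincubated with compound for 15 min at room temperature. Ub-Rho at 150nM final started the reaction, and fluorescence at 480/540 nm was recorded kinetically.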

Several values for one entry are separate records, joined by “and”; a condition that tells them apart may be missing. Equal entries are not always repeated. Results filed as inconclusive are left out. Entries that show only a call come without a potency. Where a structure was tested more than once in an assay, its records may differ in their call. Activity calls are given as the source filed them. The call rests on the fitted dose curve; in most records, active means well fitted curve in the direction sought with a large enough effect; inconclusive means small, poorly fitted or top-dose-only effect, or another doubt; inactive means no such curve, though single readings can be large; an effect the other way counts as inactive or inconclusive. Where a SMILES comes first, the peptide text is derived from it. [ ]: non-standard residue; d: D form. pGlu = O=C1CC[C@@H](C(=O)O)N1; Thz = O=C(O)[C@@H]1CSCN1

Sequence of Ubiquitin carboxyl-terminal hydrolase 1 (Homo sapiens) (O94782 whole entry, looked up): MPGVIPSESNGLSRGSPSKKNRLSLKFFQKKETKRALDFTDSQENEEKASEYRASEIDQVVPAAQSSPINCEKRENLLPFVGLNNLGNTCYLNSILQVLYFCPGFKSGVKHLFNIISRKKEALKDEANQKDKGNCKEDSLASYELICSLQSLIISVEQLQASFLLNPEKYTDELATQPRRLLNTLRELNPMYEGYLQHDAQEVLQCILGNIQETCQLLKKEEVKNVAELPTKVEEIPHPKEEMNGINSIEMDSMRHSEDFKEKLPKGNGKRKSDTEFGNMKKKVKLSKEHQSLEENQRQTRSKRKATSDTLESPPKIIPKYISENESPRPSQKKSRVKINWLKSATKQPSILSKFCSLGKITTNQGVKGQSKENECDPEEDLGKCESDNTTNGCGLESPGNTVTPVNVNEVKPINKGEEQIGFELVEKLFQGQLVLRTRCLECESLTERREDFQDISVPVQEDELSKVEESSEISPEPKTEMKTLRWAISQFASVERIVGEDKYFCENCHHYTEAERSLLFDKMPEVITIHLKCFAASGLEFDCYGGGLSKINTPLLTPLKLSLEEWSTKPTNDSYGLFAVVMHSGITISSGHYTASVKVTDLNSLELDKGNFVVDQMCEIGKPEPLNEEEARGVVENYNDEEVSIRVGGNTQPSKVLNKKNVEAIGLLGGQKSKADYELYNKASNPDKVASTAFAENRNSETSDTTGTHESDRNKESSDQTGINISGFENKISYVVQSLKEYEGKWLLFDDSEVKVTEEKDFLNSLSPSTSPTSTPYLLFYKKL
Sequence of ATP-dependent 6-phosphofructokinase (Trypanosoma brucei brucei) (O15648 whole entry, looked up): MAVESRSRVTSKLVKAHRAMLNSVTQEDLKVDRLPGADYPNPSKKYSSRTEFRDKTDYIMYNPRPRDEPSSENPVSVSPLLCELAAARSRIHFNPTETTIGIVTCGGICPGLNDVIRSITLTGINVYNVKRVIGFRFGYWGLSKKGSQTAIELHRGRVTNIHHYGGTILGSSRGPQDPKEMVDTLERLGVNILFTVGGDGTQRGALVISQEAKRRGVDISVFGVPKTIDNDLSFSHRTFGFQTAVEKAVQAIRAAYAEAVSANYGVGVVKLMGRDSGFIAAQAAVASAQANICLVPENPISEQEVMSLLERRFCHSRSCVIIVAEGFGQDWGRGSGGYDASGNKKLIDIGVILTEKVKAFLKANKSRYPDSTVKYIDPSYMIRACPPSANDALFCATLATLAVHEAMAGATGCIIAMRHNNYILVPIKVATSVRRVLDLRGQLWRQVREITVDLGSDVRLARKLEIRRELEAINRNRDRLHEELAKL
Sequence of Galactokinase (Homo sapiens) (P51570 whole entry, looked up): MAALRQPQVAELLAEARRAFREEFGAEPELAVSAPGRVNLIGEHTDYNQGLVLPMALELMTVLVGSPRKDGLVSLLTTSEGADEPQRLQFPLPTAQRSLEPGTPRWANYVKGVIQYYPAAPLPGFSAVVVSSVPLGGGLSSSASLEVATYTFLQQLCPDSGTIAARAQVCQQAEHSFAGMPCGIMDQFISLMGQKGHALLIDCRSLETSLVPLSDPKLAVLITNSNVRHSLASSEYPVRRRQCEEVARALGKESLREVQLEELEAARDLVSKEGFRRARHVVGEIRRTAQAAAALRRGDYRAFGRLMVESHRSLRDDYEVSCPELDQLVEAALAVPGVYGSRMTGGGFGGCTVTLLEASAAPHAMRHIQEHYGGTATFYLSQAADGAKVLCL
Sequence of Thyrotropin receptor (Homo sapiens) (P16473 whole entry, looked up): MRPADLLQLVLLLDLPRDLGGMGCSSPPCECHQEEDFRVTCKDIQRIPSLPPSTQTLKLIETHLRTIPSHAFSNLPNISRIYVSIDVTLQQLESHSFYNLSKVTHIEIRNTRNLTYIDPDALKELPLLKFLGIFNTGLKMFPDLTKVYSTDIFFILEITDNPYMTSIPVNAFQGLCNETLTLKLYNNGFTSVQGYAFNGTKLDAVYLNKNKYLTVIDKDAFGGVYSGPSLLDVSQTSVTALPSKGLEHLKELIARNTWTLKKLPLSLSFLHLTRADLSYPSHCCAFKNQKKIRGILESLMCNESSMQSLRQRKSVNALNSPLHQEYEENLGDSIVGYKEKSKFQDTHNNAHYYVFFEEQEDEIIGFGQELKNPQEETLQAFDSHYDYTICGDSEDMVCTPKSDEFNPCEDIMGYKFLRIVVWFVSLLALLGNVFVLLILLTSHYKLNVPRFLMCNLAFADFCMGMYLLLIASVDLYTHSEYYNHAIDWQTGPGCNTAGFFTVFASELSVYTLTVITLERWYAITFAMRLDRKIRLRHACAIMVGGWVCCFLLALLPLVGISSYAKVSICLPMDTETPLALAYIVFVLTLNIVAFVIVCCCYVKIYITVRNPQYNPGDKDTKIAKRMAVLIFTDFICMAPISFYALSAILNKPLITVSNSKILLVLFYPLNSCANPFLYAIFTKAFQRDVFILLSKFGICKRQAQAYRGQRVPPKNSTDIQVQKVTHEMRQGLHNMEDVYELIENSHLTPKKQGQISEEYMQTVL

Take `CC[C@@H](C)[C@H]1O[C@]2(CC[C@@H]1C)C[C@@H]1C[C@@H](C/C=C(\C)[C@@H](O[C@H]3C[C@H](OC)[C@@H](O[C@H]4C[C@H](OC)[C@@H](O)[C@H](C)O4)[C@H](C)O3)[C@@H](C)/C=C/C=C3\CO[C@@H]4[C@H](O)C(C)=C[C@@H](C(=O)O1)[C@]34O)O2`: the call in assay [1] was inactive. For the same compound, the Potency result in assay [2] was “inactive”.
As to `COc1cc2c3cc1Oc1cc(ccc1O)C[C@@H]1c4c(cc(OC)c(O)c4Oc4ccc(cc4)C[C@@H]3N(C)CC2)CC[N+]1(C)C`, the outcome in assay [3] was inactive. The Potency result in assay [4] was “inactive”.
With `Cc1[nH]cnc1CN1CCc2c(c3ccccc3n2C)C1=O`, the outcome in assay [3] was inactive. Also, the Potency entry in assay [4] is “inactive”.
Consider `Cc1cc(O)c2ccccc2c1O`, for which the compound was classed as inactive in assay [3]. In addition, in assay [4], the Potency result is “inactive”.
With `C[S+](CC[C@H](N)C(=O)O)C[C@H]1O[C@@H](n2cnc3c(N)ncnc32)[C@H](O)[C@@H]1O` (stereo partly specified), the result in assay [3] was inactive. In addition, in assay [4], the Potency entry was “inactive”.
In the case of `[O-][n+]1ccccc1SSc1cccc[n+]1[O-]`, the Potency entry in assay [4] is “inactive”.
Turning to `CCCC(=O)OC[C@@H](OC(=O)CCC)[C@@H](OC(=O)CCC)[C@H](Cn1c2nc(=O)[nH]c(=O)c-2nc2cc(C)c(C)cc21)OC(=O)CCC`, the result in assay [3] was inactive. Also, the Potency in assay [4] is 39.8 µM (active).
Taken in the same sequence, the figures for `O=C(OCc1ccccc1)c1ccccc1` were “inactive” and “inactive”.
On to `O=C1CC[C@@H](C(=O)N2CSC[C@H]2C(=O)O)N1` ([pGlu]-[Thz]-OH), for which, in assay [3], the call was inactive. Moreover, the Potency result in assay [4] is “inactive”.
For `Cc1c(Nc2ncccc2C(=O)O)cccc1C(F)(F)F`, the compound was classed as inactive in assay [3]. For the same compound, the Potency result in assay [4] was “inactive”.
Take `Nc1ccc(O)c(C(=O)O)c1`: the Potency in assay [4] was 39.8 µM (active) and 11.2 µM (active).
The same measure, in the same setting: to `CC1(C)[C@@H](O)CC[C@]2(C)[C@H]3C(=O)C=C4[C@@H]5C[C@@](C)(C(=O)O)CC[C@]5(C)CC[C@@]4(C)[C@]3(C)CC[C@@H]12` belongs “inactive”.
`O=C(O)COc1ccc(C(=O)c2cccs2)c(Cl)c1Cl`: the outcome in assay [3] was inactive. In assay [4], the Potency entry is “inactive”.
As to `Cc1c(N)c(=O)n(-c2ccccc2)n1C`, the Potency result in assay [4] was “inactive”.
Take `c1ccc2sc(SSc3nc4ccccc4s3)nc2c1`: in assay [3], the compound was called inactive. Also, the Potency result in assay [4] was “inactive”.
For `Oc1c(Br)cc(Br)c2cccnc12`, in assay [4], the Potency result is “inactive”.
For the compound `Nc1c(CC(=O)O)cccc1C(=O)c1ccc(Br)cc1`, the result in assay [3] was inactive. Besides, the Potency entry in assay [4] is “inactive”.
Consider `C=CCN1C(=O)C(CC(C)C)NC1=S` (stereo unspecified), for which the compound was classed as inactive in assay [3]. In addition, in assay [4], the Potency result was “inactive”.
`COc1cc(/C=C/C(=O)CC(=O)/C=C/c2ccc(O)c(OC)c2)ccc1O`: the Potency in assay [4] was 12.6 µM (active).
`Nc1ccc(C(=O)O)c(O)c1`: the call in assay [3] was inactive. For the same compound, the Potency result in assay [4] was “inactive”.
Turning to `O=C1CN(/N=C/c2ccc([N+](=O)[O-])o2)C(=O)N1`, the compound was called inactive in assay [3]. In addition, in assay [4], the Potency entry is “inactive and 50.1 µM (active)”.
As for `CCCCCC[C@@H](O)C/C=C\CCCCCCCC(=O)O`, in assay [4], the Potency result was “inactive”.
Regarding `CCCCCCCCCCCCCCCCCC(=O)O`, the compound was called inactive in assay [3]. In assay [4], the Potency entry is “inactive”.
`CCOc1ccc2nc(S(N)(=O)=O)sc2c1`: the Potency result in assay [4] was “inactive”.
As for `O=C(O)[C@H](CC(=O)N1C[C@H]2CCCC[C@H]2C1)Cc1ccccc1`, in assay [3], the outcome was inactive. The Potency result in assay [4] is “inactive”.
As to `Cc1ccc(C(=O)c2ccc(CC(=O)O)n2C)cc1`, in assay [3], the compound was classed as inactive. The Potency entry in assay [4] is “inactive”.
As to `CCCOC(=O)c1ccc(O)cc1`, the compound was classed as inactive in assay [3]. In addition, in assay [4], the Potency result was “inactive”.
